Results filed as inconclusive are left out. Entries that show only a call come without a potency. Values without a mark were called inactive. The source made the active and inactive calls. Calls come from the whole dose curve; as a rule, active = well fitted curve in the direction sought with a large enough effect; inconclusive = small, poorly fitted or top-dose-only effect, or another doubt; inactive = no such curve, though single readings can be large; an effect the other way counts as inactive or inconclusive. *1 amine or outer side, *2 acyl side, *3 side chain or, on linkers, in order; H or OH if unused. Where a SMILES comes first, the peptide text is derived from it. [ ]: non-standard residue; d: D form. X4 = CC(C)=CCc1cc(C(O)C(N[*:1])C(=O)[*:2])ccc1O
Key:
[1] = Primary qHTS for inhibitors of nuclear receptor binding SET domain protein 2 (NSD2) in an isogenic RCH-ACV NSD2 p.E1099K mutant (9B) (AID 1645876)
[2] = Primary qHTS for inhibitors of nuclear receptor binding SET domain protein 2 (NSD2) in an RCH-ACV wild type WT cells (2C) (AID 1645877)
Note: nearly all actives have a fitted effect of over 70% in size.
Potency is the fitted concentration of half-maximal effect.

With `C[C@@H]1CC[C@@]2(OC1)O[C@H]1C[C@H]3[C@@H]4CC=C5C[C@@H](O)CC[C@]5(C)[C@H]4CC[C@]3(C)[C@H]1[C@@H]2C` the Potency [1] was “inactive” and the Potency [2] was “inactive”.

With `CC(C)C[C@H](CC(=O)NO)C(=O)N[C@@H](Cc1ccc2ccccc2c1)C(=O)N[C@@H](C)C(=O)NCCN` the Potency [1] was “inactive” and the Potency [2] was “inactive”.

In the case of `O=C(/C=C/c1ccc(O)cc1)N[C@@H](Cc1ccc(O)cc1)C(=O)O`, the Potency [1] is reported as “inactive”.

With `CC(=O)OC1C[C@]2(C)C(O)CC(C)=C[C@H](OC(=O)c3ccc(O)cc3)C2[C@]1(O)C(C)C` (some centres not stated) the Potency [1] was “inactive” and the Potency [2] was “inactive”.

With `CC(=O)N[C@H]1[C@H](O[C@H]2CC[C@@]3(C)C(CC[C@]4(C)C3CC=C3C5CC(C)(C)CC[C@]5(C(=O)O)[C@H](O)C[C@]34C)C2(C)C)O[C@H](CO[C@@H]2OC[C@H](O)[C@H](O)[C@H]2O[C@@H]2OC[C@@H](O)[C@H](O)[C@H]2O)[C@@H](O)[C@@H]1O` (some centres not stated) the activity change, negative = viability loss [1] was -10% [at 9.23 µM] and the activity change, negative = cell killing [2] was 3.06% [at 9.23 µM].

Molecule `C[C@@H]1O[C@@H](O[C@H]2[C@H](O[C@H]3[C@H](O)[C@@H](C(=O)O)O[C@@H](O[C@H]4CC[C@@]5(C)C(CC[C@]6(C)C5CC[C@]57OC[C@@]8(CCC(C)(C)CC85)[C@H](O)C[C@]76C)C4(C)C)[C@@H]3O[C@@H]3O[C@H](CO)[C@@H](O[C@@H]4OC[C@@H](O)[C@H](O)[C@H]4O)[C@H](O)[C@H]3O)O[C@H](CO)[C@H](O)[C@@H]2O)[C@H](O)[C@H](O)[C@H]1O` (some centres not stated) has an activity change, negative = viability loss [1] of 0.445% [at 9.23 µM] and an activity change, negative = cell killing [2] of -1.94% [at 9.23 µM].

With `CC1CC[C@]2(C(=O)O)CC[C@]3(C(=O)O)C(=CCC4[C@@]5(C)CC[C@H](OC6OC(C)C(O)C(OC7OC(CO)C(O)C(O)C7O)C6O)C(C)(C)C5CC[C@]43C)C2C1C` (some centres not stated) the Potency [1] was “inactive” and the Potency [2] was “inactive”.

For `CC12CCC(C(OC3OC(COC4OCC(O)(CO)C4O)C(O)C(O)C3O)C1)C(C)(C)O2` (configuration not stated), the Potency [1] was “inactive”.

For `COC(=O)C[C@H]1[C@]2(C)C3=C(C)[C@H](c4ccoc4)C[C@H]3O[C@@H]2[C@H](OC(C)=O)C2[C@](C)(C(=O)OC)C=CC(=O)[C@@]21C` (some centres not stated), the Potency [1] was “inactive” and the Potency [2] was “inactive”.

With `C[C@@H]1C[C@@H]([C@@H](O)C(C)(C)O)O[C@H]2C[C@@]3(C)C(=C12)C[C@H](O)[C@H]1[C@@]2(C)CCC(=O)C(C)(C)C2CC[C@@]13C` (some centres not stated) the Potency [1] was “inactive” and the Potency [2] was “inactive”.

With `CC1(C)CC2C(C1)C(C)(O)C13CC1(COC3=O)C2O` (configuration not stated) the Potency [1] was “inactive” and the Potency [2] was “inactive”.

For `C=CC1(C)C=C2CCC3C(C)(C)C(O[C@@H]4O[C@@H](CO)[C@H](O)[C@H]4O)CCC3(C)C2CC1O[C@@H]1O[C@H](C)[C@H](O)[C@H](O)[C@H]1O` (some centres not stated), the Potency [1] was “inactive” and the Potency [2] was “inactive”.

In the case of `C/C=C/C=C/[C@@H]1O[C@](O)([C@H](CC)C(=O)NC/C=C/C=C(\C)[C@@H](OC)[C@@H](C)C2OC(/C=C/C=C/C=C(\C)C(=O)c3c(O)cc[nH]c3=O)[C@H](O)[C@@H]2O)[C@H](O)[C@H](O)C1(C)C` (some centres not stated), the Potency [1] is reported as “inactive” and the Potency [2] is reported as “inactive”.

For `CC(C)(O)/C=C/C1=CC(=O)[C@@](C)(O)C[C@H]1O`, the Potency [1] was “inactive” and the Potency [2] was “inactive”.

In the case of `[N-]=[N+]=N[C@]1(CO)O[C@@H](n2ccc(=O)[nH]c2=O)[C@@H](O)[C@@H]1O`, the Potency [1] is reported as “inactive” and the Potency [2] is reported as “inactive”.

In the case of `O=C(O[C@H]1[C@@H]2C=CO[C@@H](O[C@@H]3O[C@H](CO)[C@@H](O)[C@H](O)[C@H]3O)[C@@H]2[C@@]2(CO)O[C@@H]12)c1ccccc1`, the Potency [1] is reported as “inactive”.

With `C[C@]1(CO)CCC[C@]2(C)C3=C(CCC12)COC3` (some centres not stated) the Potency [1] was “inactive” and the Potency [2] was “inactive”.

With `C=C1CC[C@@H]2[C@@](C)(CO[C@@H]3O[C@H](CO)C(O)[C@H](O)C3O)[C@H](O)CC[C@@]2(C)[C@@H]1CC/C(C)=C/CO` (some centres not stated) the activity change, negative = viability loss [1] was 3.18% [at 9.23 µM] and the activity change, negative = cell killing [2] was -1.61% [at 9.23 µM].

With `Nc1ncnc2c1ncn2CCNCCCCCO` the Potency [1] was “inactive” and the Potency [2] was “inactive”.

With `CN=C(N)NCCCCC/C=C(/C)CC(C)C1OC(=O)C(C)C(O)/C=C/C(C)C(O)CC(O)C(C)C(O)CCC(C)C(O)CC2(O)OC(CC(OC(=O)CC(=O)O)CC(O)CC(O)C(C)C(O)/C(C)=C/CCC1C)CC(O)C2O` (configuration not stated) the Potency [1] was 3880 nM (active).

With `O=C(O)Cc1cn(C2OCC(O)C(O)C2O[C@@H]2O[C@H](CO)[C@@H](O)[C@H](O)[C@H]2O)c2ccccc12` (some centres not stated) the Potency [1] was “inactive”.

In the case of `CC(=O)CCC1=C(C)C(O[C@@H]2O[C@H](CO)[C@@H](O)[C@H](O)[C@H]2O)C(O)CC1(C)C` (some centres not stated), the Potency [1] is reported as “inactive” and the Potency [2] is reported as “inactive”.

In the case of `CC1(C)CC[C@]2(C(=O)O[C@@H]3O[C@H](CO)[C@@H](O)[C@H](O)[C@H]3O)CC[C@]3(C)C(=CCC4[C@@]5(C)C[C@@H](O)[C@H](O)C(C)(C)C5[C@H](O)C[C@]43C)[C@@H]2[C@@H]1O` (some centres not stated), the Potency [1] is reported as “inactive” and the Potency [2] is reported as “inactive”.

In the case of `CC1(C)CCCC2(C)C(C(=O)O)=CCC12` (configuration not stated), the Potency [1] is reported as “inactive”.

For `CC1OC(OC2C(OC3C(O[C@H]4CC[C@@]5(C)C(CC[C@]6(C)C5C(=O)C=C5C7CC(C)(C)CC(O)[C@]7(C)CC[C@]56C)C4(C)C)OC(C(=O)O)C(O)C3O)OCC(O)C2O)C(O)C(O)C1O` (some centres not stated), the activity change, negative = viability loss [1] was -6.05% [at 9.23 µM] and the activity change, negative = cell killing [2] was 0.842% [at 9.23 µM].

With `CCCC(=O)O[C@@H]1[C@@H]2[C@@H](OC(C)=O)[C@]3(C)C(=O)[C@H]4[C@@H](OC(C)=O)C(C)(C)C[C@H]4[C@]3(C)C(=O)[C@@]2(OC(C)=O)C[C@@H]1C` the Potency [1] was “inactive” and the Potency [2] was “inactive”.

With `O=C(O)/C=C/c1cc2c(cc1O[C@@H]1O[C@H](CO)[C@@H](O)[C@H](O)[C@H]1O)OCO2` the Potency [1] was “inactive” and the Potency [2] was “inactive”.

In the case of `CC(=O)O[C@@H]1C[C@H](O)[C@@]23CO[C@H](O)[C@]1(C)C2C[C@@H](O)[C@]1(C)C3C(=O)[C@H](OC(C)=O)[C@@]2(C)[C@H](c3ccoc3)C[C@H]3O[C@]321` (some centres not stated), the Potency [1] is reported as 34.2 nM (active) and the Potency [2] is reported as 21.6 nM (active).

`CC1(C)CC[C@]2(C(=O)O[C@@H]3O[C@H](CO)[C@@H](O)[C@H](O)[C@H]3O)CC[C@]3(C)C(=CCC4[C@@]5(C)CC[C@H](O[C@@H]6O[C@H](C(=O)O)[C@@H](O)[C@H](O)[C@H]6O)[C@@](C)(CO)C5CC[C@]43C)C2C1` (some centres not stated) gave an activity change, negative = viability loss [1] of 3.1% [at 9.23 µM] and an activity change, negative = cell killing [2] of 4.55% [at 9.23 µM].

For `C=C1C(=O)O[C@H]2[C@H]1CC/C(C)=C/CC[C@@]1(C)O[C@@H]21`, the Potency [1] was 25800 nM (active).

For `C[C@@H]1C(=O)OC[C@H]2C(C(=O)O)=C[C@@H]3CC(C)(C)C[C@]312`, the Potency [1] was “inactive” and the Potency [2] was “inactive”.

For `C/C(=C\CCC(C)CCO)C(=O)O[C@@H]1[C@@H](O)[C@H](OC2OC=C(C(=O)O)C3CCC(C)(O)C23)O[C@H](CO)[C@H]1O` (some centres not stated), the Potency [1] was “inactive” and the Potency [2] was “inactive”.

For `CC1(C(=O)O)CCCC2(C)C3CCC4CC3(CCC12)CC4=O` (configuration not stated), the Potency [1] was “inactive” and the Potency [2] was “inactive”.

In the case of `COc1cc2c(cc1OC)[C@@H]1[C@H](O)[C@@H](OC)C=C3CCN(C2)[C@H]31`, the Potency [1] is reported as 4500 nM (active) and the Potency [2] is reported as 4500 nM (active).

With `CC/C=C\CC1C(=O)C=CC1(CCCCCCCC(=O)O)OC(C)=O` (configuration not stated) the Potency [1] was “inactive”.

For `CC1=C(C(=O)O)/C(=C/CO[C@@H]2O[C@H](COC(=O)/C=C/c3ccc(O)cc3)[C@@H](O)[C@H](O)[C@H]2O)C(O)C1` (some centres not stated), the Potency [1] was “inactive” and the Potency [2] was “inactive”.

With `O=C(O)/C=C/c1ccc(O)c(O[C@@H]2O[C@H](CO)[C@@H](O)[C@H](O)[C@H]2O)c1` the Potency [1] was “inactive” and the Potency [2] was “inactive”.

For `CCCOC(c1cc2nccc(C(=O)O)c2[nH]1)c1ccccc1Cl` (configuration not stated), the Potency [1] was “inactive” and the Potency [2] was “inactive”.

With `C/C1=C\CC[C@]2(C)O[C@@H]2[C@H](O)[C@H](C(C)C)[C@H](OC(=O)/C=C/c2ccccc2)C1` the Potency [1] was “inactive” and the Potency [2] was “inactive”.

In the case of `C[C@@H]1O[C@@H](OC[C@H]2O[C@@H](Oc3cc(O)cc4c3C(=O)C(O)(Cc3ccc(O)cc3)O4)[C@H](O)[C@@H](O)[C@@H]2O)[C@H](O)[C@H](O)[C@H]1O` (some centres not stated), the Potency [1] is reported as “inactive” and the Potency [2] is reported as “inactive”.

For `C=CC(C)(O)C(O)CC1C(C)(O)C(O)C(O)C2C(C)(C)CCCC21C` (configuration not stated), the Potency [1] was “inactive” and the Potency [2] was “inactive”.

For `CC1(C)CC[C@@]2(C(=O)O[C@@H]3O[C@H](CO)[C@@H](O)[C@H](O)[C@H]3O)C(C1)C1=CCC3[C@@]4(C)CC[C@@H](O[C@@H]5O[C@H](C(=O)O)[C@@H](O[C@@H]6OC[C@@H](O)[C@H](O)[C@H]6O)[C@H](O[C@@H]6OC[C@](O)(CO)[C@H]6O)[C@H]5O)C(C)(C)C4CC[C@@]3(C)[C@]1(C)C[C@H]2O` (some centres not stated), the activity change, negative = viability loss [1] was -47.8% [at 9.23 µM] and the activity change, negative = cell killing [2] was -88.4% [at 9.23 µM].

With `CCC(C)C(=O)OC1CC(O)C23C4OCC5(C(O)CC2C1(C)C(O)O4)C3C(=O)CC1(C)C(c2ccoc2)CC2OC215` (configuration not stated) the Potency [1] was 399 nM (active) and the Potency [2] was 126 nM (active).

`CC(C)=CCc1cc(C(O)C2NC(=O)CNC(=O)C(Cc3c[nH]c4ccccc34)NC(=O)C3CCCN3C(=O)CNC(=O)C(C(C)C)NC(=O)CNC2=O)ccc1O` (configuration not stated) (cyclo(G[X4]GVGPW); configuration not given here) showed an activity change, negative = viability loss [1] of -11.5% [at 9.23 µM] and an activity change, negative = cell killing [2] of -18.5% [at 9.23 µM].

`C[C@@H]1O[C@@H](O[C@H]2[C@H](O[C@H]3CC[C@@]4(C)C(CC[C@]5(C)C4CC=C4[C@@H]6CC(C)(C)CC[C@]6(C(=O)O[C@@H]6OC[C@H](O)[C@H](O)[C@H]6O[C@@H]6O[C@@H](C)[C@H](O[C@@H]7O[C@H](CO)[C@@H](O)[C@H](O)[C@H]7O)[C@H](O)[C@H]6O)[C@H](O)C[C@]45C)C3(C)C)O[C@H](CO)[C@@H](O[C@@H]3OC[C@@H](O)[C@H](O)[C@H]3O)[C@@H]2O)[C@H](O)[C@H](O)[C@H]1O` (some centres not stated) showed an activity change, negative = viability loss [1] of -6.56% [at 9.23 µM] and an activity change, negative = cell killing [2] of -15.2% [at 9.23 µM].
